This is a sample that favours compounds with a hit; in the whole collection about 10% have one here.
PNC inhibitor: High Content Assay for Compounds that inhibit the Assembly of the Perinucleolar Compartment | PC3M PTB-GFP, PNC prevalence imaging, 16 h; hits give low values | activity change (PNC), negative = inhibition, % at 10 µM | 3.1% of 140,000 active | AID 2417, 2010;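 active = readout at or below -70, meaning at least 70% loss of cells showing the perinucleolar compartment, a nuclear body marking cancer cells; inconclusive = readout between -30 and a set limit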;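 note: plate controls were DMSO wells for no effect and camptothecin positive control wells for full effect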
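Read-out is percentage of cells bearing a perinucleolar compartment, from automated 20x imaging of fixed, Hoechst-stained PC3M PTB-GFP cells. Cells were seeded 4 h, then exposed 16 h to compound (23 nl of library stock) in duplicate plates.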
HPGD inh: qHTS Assay for Inhibitors of HPGD (15-Hydroxyprostaglandin Dehydrogenase); 15-hydroxyprostaglandin dehydrogenase [NAD(+)] (Homo sapiens), P15428; purified HPGD, NADH fluorescence kinetic, PGE2 substrate; Potency, µM, for the others: top-dose activity change, negative = inhibition, actives largely listed as inhibitors; 4.3% of 150,000 active; AID 894, 2007; note: potency is the fitted concentration of half-maximal effect
Target sequence (P15428 whole entry, looked up): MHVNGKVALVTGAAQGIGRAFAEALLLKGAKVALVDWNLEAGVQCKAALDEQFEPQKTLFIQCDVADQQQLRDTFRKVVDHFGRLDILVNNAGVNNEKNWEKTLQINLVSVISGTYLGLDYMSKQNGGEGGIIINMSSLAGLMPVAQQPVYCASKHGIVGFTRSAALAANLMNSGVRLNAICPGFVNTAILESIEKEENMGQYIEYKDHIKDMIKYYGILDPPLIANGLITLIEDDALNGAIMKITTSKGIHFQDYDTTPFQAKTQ
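20 nM HPGD preincubated 15 min at room temperature with compound in 50 mM Tris-HCl pH 8, 0.01% Tween 20. Started with 1 mM NAD+ and 30 uM prostaglandin E2; NADH fluorescence (360/450 nm) read 5 times over 30-s intervals, last minus first.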
Lamin A splicing: qHTS Assay for Modulators of Lamin A Splicing; HeLa LMNA splicing GFP/RFP minigene ratio, 48 h; Potency, µM (top dose mostly 46.1 µM), for the others: at the highest dose ratio change, negative = inhibition, hits mostly inhibitors; 0.01% of 200,000 active; active = well fitted inhibition curve with a large enough effect in the signal ratio, with a control signal flat, not every such curve was filed as active; inconclusive = small, poorly fitted or top-dose-only effect, or effect the other way, or a change in a side signal; the % refers to the signal ratio; note: potency is the fitted concentration of half-maximal effect
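S3 HeLa cells stably expressing lamin A-EGFP splicing minigene plus DsRed2, 600 cells/well, 48 h compound exposure at 37C. Laser-scanning cytometry; analysed as GFP (500-530 nm)/RFP (575-640 nm) total intensity ratio; 0.5% DMSO vehicle.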
12-hLO inh: qHTS Assay for Inhibitors of 12-hLO (12-human lipoxygenase). Polyunsaturated fatty acid lipoxygenase ALOX12 (Homo sapiens), P18054. purified 12-hLO, xylenol orange hydroperoxide absorbance. Potency, µM (top dose mostly 57.1 µM), without a hit: at the highest dose activity change, negative = inhibition, usual class: inhibitors. 0.12% of 150,000 active. AID 1452, 2008; active = well fitted inhibition curve with a large enough effect; inconclusive = small, poorly fitted or top-dose-only effect; note: potency is the fitted concentration of half-maximal effect; nearly all actives have a fitted effect of over 55% in size
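Xylenol orange chromogenic assay: hydroperoxide from 12hLO oxidises Fe(II), giving red-shifted Fe(III)-XO absorbance. Conditions: 150 nM enzyme, 40 uM arachidonic acid, 25 mM Hepes pH 7.0, 0.01% Triton X-100, 30 min, room temperature.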
ALDH1A1 block: qHTS Assay for Inhibitors of Aldehyde Dehydrogenase 1 (ALDH1A1). 7.3% of 220,000 active. AID 1030, 2008. Aldehyde dehydrogenase 1A1 (Homo sapiens), P00352. Purified ALDH1A1, NADH fluorescence, propionaldehyde substrate. Potency, µM (series often up to 75.3 µM), for inactives: at the top dose activity, negative = inhibition, hits mostly inhibitors;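 note: potency is the fitted concentration of half-maximal effect; plate controls were no enzyme wells and a reference inhibitor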
* hit, by the source's call; ? = inconclusive; · = not tested or not shown; [ ] = remark or other dose. Unless noted, calls come from the whole dose curve; as a rule, active = well fitted inhibition curve with a large enough effect (not every such curve was filed as active); inconclusive = small, poorly fitted or top-dose-only effect, or another doubt; inactive = no such curve, though single readings can be large or run the other way. Unless noted, % is set by controls: 0 for no effect and ±100 for the full control effect.

SMILES | PNC inhibitor | HPGD inh | Lamin A splicing | 12-hLO inh | ALDH1A1 block
Fc1ccccc1Nc1nc2c(s1)CCc1ccccc1-2 | -23 | 22µM* | ? | ? | 5%
CC1=NN(c2ccccc2)C(=O)[C@@H]1N=Nc1ccc(S(N)(=O)=O)cc1 | · | -8% | · | 4%[11.4 µM] | 13%[13.5 µM]
CC(C)C[C@@H]1NC(=O)[C@H](C(C)C)NC(=O)c2cc([N+](=O)[O-])cc(I)c2NCC[C@@H](C(N)=O)NC1=O | 50 | -14% | 8% | -20% | 28µM*
CC(C)Cn1c(O)c(N=NC(=O)c2cccc(S(=O)(=O)N3CCCCC3)c2)c2ccccc21 | 4 | -12% | -12% | 5% | 3.5µM*
O=C(CSc1nnc(-c2ccco2)n1Cc1ccccc1)NC(=O)NCc1ccccc1 | -92* | -10% | ? | -10% | -13%
CC(Sc1ccc2c(c1)OCCO2)C(=O)Nc1ccc2c(c1)OCO2 (stereo not drawn) | -8 | -6% | ? | 2% | 10µM*
O=C1Nc2ccccc2C1=Nc1ccc(-c2nnc3n2CCCCC3)cc1 | 3 | 5µM* | -5% | -2% | ?
C=CCN1C(=O)S/C(=C/c2ccsc2)C1=O | -10 | -24% | -5% | 3% | 13µM*
O=C(NCCO)c1ccc(CSc2nc3ccccc3[nH]2)cc1 | -26 | 25µM* | ? | -2% | 1%
COc1ccccc1OCCC(=O)OCC(=O)Nc1cc(S(=O)(=O)N(C)C)ccc1Cl | · | · | -8%[46 µM] | · | 3.2µM*
CC(CO)(CO)Nc1ncnc2ccccc12 | · | -2% | · | 2%[11.4 µM] | 17%[13.5 µM]
COc1ccccc1-c1nnc2sc(-c3cnccn3)nn12 | -20 | 25µM* | 0% | -4% | ?
COc1cccc(CS(=O)(=O)c2nnnn2-c2ccc(F)cc2Br)c1 | · | -10% | · | · | ?
Cc1ccc(NC(=O)C(=O)NCc2ccccn2)cc1 | · | · | 16%[46 µM] | · | 0%
CCOC(=O)NC(N(O)c1cccc(Cl)c1)C(Cl)(Cl)Cl (stereo not drawn) | · | · | · | · | 8.9µM*
Cc1ccc2nc(NC(=O)c3ccccn3)sc2c1 | · | · | · | · | -3%
C=CCN1C(=O)CSc2ccc(C(=O)NCCC3=CCCCC3)cc21 | -7 | -14% | ? | 4% | 13µM*
COc1ccc(OC)c(NC(=O)c2cc(C3CC3)nc3c2c(C)nn3-c2ccc(C)cc2)c1 | · | · | 7%[46 µM] | · | ·
COc1cccc(OC)c1-c1nn2c(-c3ccco3)nnc2s1 | ? | 16µM* | -10% | -7% | ?
Nc1nc(N)nc(CC(=O)O)n1 | · | -13% | · | 0%[11.4 µM] | 0%[13.5 µM]
Cc1occc1C(=O)Nc1ccc2c(c1)OCCO2 | -9 | 16µM* | 0% | -1% | 13µM*
O=C(NC(=S)Nc1cccc(Cl)c1N1CCCCC1)c1ccc2c(c1)OCCO2 | 14 | -7% | ? | 1% | ?
COc1cccc(S(=O)(=O)Nc2ccc(C(=O)N3CCN(C(=O)c4ccco4)CC3)cc2)c1 | 51 | -10% | ? | -6% | 18µM*
CCOC(=O)c1sc(NC(=O)CN(CC(C)C)CC(C)C)c(C(=O)OCC)c1C | -110* | ? | 0% | 1% | 22µM*
COC(=O)NCC(c1cccnc1)N1CCOCC1 (stereo not drawn) | 1 | -2% | 1% | -2% | ?
CN1Cc2c(C(=O)OC(C)(C)C)ncn2-c2ccsc2C1=O | · | -6% | · | -1% | 11µM*
O=C(c1cc(C(F)(F)F)cc(C(F)(F)F)c1)N1CCC[C@@]2(CCN(c3ccccc3)C2)C1 | · | -10% | · | -18% | -6%
